Data on five compounds can be found in PubChem BioAssay.

Assay [1] concerns Wnt5a (protein binding on small-molecule microarray). Description: small molecules binding Wnt5a protein – biophysical, small-molecule microarray, 635/667 nm fluorescence, primary screen (AID 1142).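 Note: fluorescence read at 667 nm with signal to noise per printed feature.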 Particulars: 635 nm fluorescence, higher = more signal.
Assay [2] in a line: ATP-based viability of Huh7 replicon cells – cell-based, CellTiter-Glo luminescence, basal, 48 h, cytotoxicity control for HCV replication inhibitor project, primary screen (AID 1143).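 Note: Huh7 hepatoma cells carrying a hepatitis C replication reporter with no stimulus; test concentration not given here.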 The settings on record: higher = more signal, called active from +8 up or from −8 down. In general terms: Replicon systems follow genome replication, usually without infectious particles.
Assay [3] can be described thus: Pseudomonas biofilm growth suppression – PAO1 strain, BacTiter-Glo luminescence, LB-PBS, primary screen (AID 1144). The settings on record: P. aeruginosa PAO1 biofilm, 12 h, higher = more signal.
The nature of assay [4]: basal CRE-LacZ reporter activity in PC12 – cell-based, unstimulated, primary screen (AID 1145). Particulars: no forskolin, luminescence, 4.5 h, higher = more signal, called active from +8 up or from −8 down.
Assay [5] can be described thus: forskolin-driven CRE-LacZ activity in PC12 – cell-based, CRE-LacZ reporter, forskolin-stimulated, primary screen (AID 1146).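 Note: PC12 cells with 6xCRE LacZ reporter stimulated by forskolin 10 µM; beta-galactosidase reporter signal reflecting CREB driven transcription.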 The settings on record: luminescence, 4.5 h, higher = more signal, called active from +8 up or from −8 down.
The target in assay [6] is Streptavidin (Streptomyces avidinii) (UniProt P22629). The experiment in a line: compounds binding control protein streptavidin – biophysical, small-molecule microarray, 635/667 nm fluorescence, artefact control for SMM compound annotation, primary screen (AID 1147).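 Note: signal reflects streptavidin binding to arrayed compounds as a control protein.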 Particulars: higher = more signal.
Chain of Streptavidin (Streptomyces avidinii) (P22629 whole entry, looked up): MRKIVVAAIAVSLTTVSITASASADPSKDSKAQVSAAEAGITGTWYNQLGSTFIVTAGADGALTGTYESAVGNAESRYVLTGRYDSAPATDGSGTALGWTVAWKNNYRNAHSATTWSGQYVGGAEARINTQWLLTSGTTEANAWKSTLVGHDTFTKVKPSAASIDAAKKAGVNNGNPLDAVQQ
A short description of assay [7]: probe aInhba binding on compound microarray – biochemical, small-molecule microarray, 635/667 nm fluorescence, primary screen (AID 1148).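 Note: score merges 667nm spot fluorescence with signal-to-noise for antibody binding to printed compounds.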 Particulars: higher = more signal.
Assay [8] has as its target Torsin-1A (Homo sapiens) (UniProt O14656). Description: TOR1A wild-type binding on microarray – cell lysate, small-molecule microarray, lysate, 635/667 nm, primary screen (AID 1149). Particulars: COS7 hTOR1A-WT lysate, 635 nm fluorescence, higher = more signal.
The target is the same in assay [9]. Description: torsin A mutant lysate binding on microarrays – cell lysate, small-molecule microarray, COS7 lysate, 635/667 nm fluorescence, primary screen (AID 1150).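 Note: score pools 667 nm emission and signal to noise measuring lysate protein binding.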 The settings on record: COS7 hTOR1A mutant lysate, 635 nm fluorescence, higher = more signal.
The subject of assay [10] is Sonic hedgehog protein (Shh). The experiment in a line: Sonic hedgehog microarray binding compounds – biochemical, small-molecule microarray, 635/667 nm fluorescence, primary screen (AID 1151).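 Note: Shh protein binding to compounds spotted on small-molecule microarray slides; score combines spot fluorescence intensity with signal-to-noise across triplicate slides.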 The settings on record: 635 nm fluorescence, higher = more signal.
Assay [11] in a line: optical density shifts of acrAB sulA E. coli – strain DRC41, OD650, 48 h, E. coli filamentation inducer project, primary screen (AID 1152).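 Note: E. coli MC1000 strain DRC41 lacking acrAB efflux pump and sulA.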 The settings on record: higher = more signal, called active from +8 up or from −8 down.
A short description of assay [12]: probe aLefty1 binding on compound microarray – biochemical, small-molecule microarray, 635/667 nm fluorescence, primary screen (AID 1153).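 Note: score merges spot fluorescence with signal-to-noise ratio from the scanned slide images.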 Particulars: higher = more signal.
Assay [13] can be described thus: plasmodial surface anion channel blockers, osmotic lysis – cell-based, P. falciparum Indochina, OD700, 1 h, primary screen (AID 1154). The settings on record: P. falciparum Indochina infected RBC osmotic lysis, higher = more signal, called active from +8 up or from −8 down.
The nature of assay [14]: plasmodial surface anion channel blockers, osmotic lysis – cell-based, P. falciparum Indochina, OD700, 2 h, primary screen (AID 1155).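 Note: lysis reports solute entry through the parasite surface anion channel PSAC.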 Particulars: P. falciparum Indochina infected erythrocytes, higher = more signal, called active from +8 up or from −8 down.
The nature of assay [15]: changes in parasitized red cell lysis, either direction – P. falciparum Indochina, OD700, 3 h, PSAC antagonist project, primary screen (AID 1156). Particulars: P. falciparum-infected erythrocytes, osmotic lysis, higher = more signal, called active from +8 up or from −8 down.
Assay [16] in a line: plasmodial surface anion channel blockers, osmotic lysis – cell-based, P. falciparum Indochina, OD700, 18 h, primary screen (AID 1157). The settings on record: P. falciparum Indochina infected erythrocytes, osmotic lysis OD700, 18 h; higher = more signal, called active from +8 up or from −8 down.
Assay [17] is described as follows: S6 kinase pathway phospho-S6 level changes – cell-based, A549, cytoblot, luminescence, serum-stimulated, primary screen (AID 1158).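 Note: serum-stimulated A549 lung adenocarcinoma cells; signal is phosphorylated S6 detected by cytoblot immunostaining with HRP secondary.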 Particulars: 5 h, higher = more signal.
For assay [18], the target named is NADPH oxidase 2 (Homo sapiens) (UniProt P04839). The experiment in a line: compounds shifting NOX2 Amplex Red fluorescence – cell-based, HEK293-NOX2, PMA-stimulated, NOX inhibitor project, primary screen (AID 1159). Note: test concentration not given here. The settings on record: 45 min, higher = more signal, called active from +8 up or from −8 down.
Chain of NADPH oxidase 2 (Homo sapiens) (P04839 whole entry, looked up): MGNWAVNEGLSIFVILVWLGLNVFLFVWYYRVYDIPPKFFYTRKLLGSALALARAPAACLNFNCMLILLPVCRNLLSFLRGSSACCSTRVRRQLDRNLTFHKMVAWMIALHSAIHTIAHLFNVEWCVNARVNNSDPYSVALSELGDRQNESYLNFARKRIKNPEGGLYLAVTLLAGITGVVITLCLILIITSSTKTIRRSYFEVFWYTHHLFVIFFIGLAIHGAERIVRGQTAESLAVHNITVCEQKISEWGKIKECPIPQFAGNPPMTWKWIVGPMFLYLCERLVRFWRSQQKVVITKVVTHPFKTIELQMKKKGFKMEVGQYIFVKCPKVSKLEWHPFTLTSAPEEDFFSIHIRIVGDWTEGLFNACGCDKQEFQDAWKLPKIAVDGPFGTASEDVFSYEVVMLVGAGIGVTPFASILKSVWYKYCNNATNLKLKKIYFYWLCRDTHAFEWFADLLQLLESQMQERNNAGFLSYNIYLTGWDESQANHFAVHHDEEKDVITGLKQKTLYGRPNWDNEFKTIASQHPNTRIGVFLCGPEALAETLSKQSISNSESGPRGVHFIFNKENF
The target in assay [19] is NADPH oxidase 4 (Homo sapiens) (UniProt Q9NPH5). The experiment in a line: compounds shifting NOX4 Amplex Red fluorescence – cell-based, HEK293-NOX4, tetracycline-induced, NOX inhibitor project, primary screen (AID 1160). The settings on record: HEK293-NOX4, Amplex Red H2O2 fluorescence, 45 min; higher = more signal, called active from +8 up or from −8 down.
Chain of NADPH oxidase 4 (Homo sapiens) (Q9NPH5 whole entry, looked up): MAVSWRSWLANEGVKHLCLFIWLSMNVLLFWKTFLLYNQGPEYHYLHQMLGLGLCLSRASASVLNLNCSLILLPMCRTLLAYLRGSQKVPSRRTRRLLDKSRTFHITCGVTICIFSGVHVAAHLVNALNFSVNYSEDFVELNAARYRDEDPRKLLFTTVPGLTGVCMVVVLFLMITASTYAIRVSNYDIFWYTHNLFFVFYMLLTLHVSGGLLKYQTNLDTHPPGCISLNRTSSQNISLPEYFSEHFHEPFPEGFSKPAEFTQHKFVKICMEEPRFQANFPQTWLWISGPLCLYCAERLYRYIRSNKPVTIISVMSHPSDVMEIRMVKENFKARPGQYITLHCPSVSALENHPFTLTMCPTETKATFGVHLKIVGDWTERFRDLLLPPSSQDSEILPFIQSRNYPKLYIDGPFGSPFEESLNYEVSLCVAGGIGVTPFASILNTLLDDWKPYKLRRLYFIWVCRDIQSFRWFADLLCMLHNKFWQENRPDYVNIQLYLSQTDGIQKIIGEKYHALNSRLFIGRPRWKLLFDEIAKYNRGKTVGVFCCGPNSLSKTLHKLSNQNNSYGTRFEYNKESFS
Assay [20] concerns the target NADPH oxidase 5 (Homo sapiens) (UniProt Q96PH1). Description: compounds shifting NOX5 Amplex Red fluorescence – cell-based, HEK293-NOX5, NOX inhibitor project, primary screen (AID 1161). Particulars: HEK293-NOX5, ionomycin, 45 min, higher = more signal.

Active and inactive are the calls of the source. Unless noted, the rule behind the calls is not given here.

Chain of NADPH oxidase 5 (Homo sapiens) (Q96PH1 whole entry, looked up): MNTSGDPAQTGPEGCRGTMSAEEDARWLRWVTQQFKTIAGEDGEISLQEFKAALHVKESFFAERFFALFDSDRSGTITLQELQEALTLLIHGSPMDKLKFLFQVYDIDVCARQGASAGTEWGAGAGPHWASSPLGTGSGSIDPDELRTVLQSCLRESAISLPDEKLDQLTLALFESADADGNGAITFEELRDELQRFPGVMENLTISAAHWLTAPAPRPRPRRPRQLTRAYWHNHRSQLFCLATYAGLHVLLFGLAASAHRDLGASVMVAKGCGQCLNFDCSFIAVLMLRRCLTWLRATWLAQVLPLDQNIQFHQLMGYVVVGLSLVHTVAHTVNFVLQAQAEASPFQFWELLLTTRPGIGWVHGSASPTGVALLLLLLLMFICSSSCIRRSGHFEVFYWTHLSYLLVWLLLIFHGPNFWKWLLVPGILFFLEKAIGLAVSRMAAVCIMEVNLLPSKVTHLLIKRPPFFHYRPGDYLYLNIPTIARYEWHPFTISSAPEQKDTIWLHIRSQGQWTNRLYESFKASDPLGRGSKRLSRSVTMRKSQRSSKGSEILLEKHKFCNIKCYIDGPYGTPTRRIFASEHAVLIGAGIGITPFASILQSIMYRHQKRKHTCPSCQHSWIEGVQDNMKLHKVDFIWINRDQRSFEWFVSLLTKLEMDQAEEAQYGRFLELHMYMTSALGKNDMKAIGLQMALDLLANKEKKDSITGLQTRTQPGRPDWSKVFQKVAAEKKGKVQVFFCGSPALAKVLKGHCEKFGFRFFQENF
Chain of Torsin-1A (Homo sapiens) (O14656 whole entry, looked up): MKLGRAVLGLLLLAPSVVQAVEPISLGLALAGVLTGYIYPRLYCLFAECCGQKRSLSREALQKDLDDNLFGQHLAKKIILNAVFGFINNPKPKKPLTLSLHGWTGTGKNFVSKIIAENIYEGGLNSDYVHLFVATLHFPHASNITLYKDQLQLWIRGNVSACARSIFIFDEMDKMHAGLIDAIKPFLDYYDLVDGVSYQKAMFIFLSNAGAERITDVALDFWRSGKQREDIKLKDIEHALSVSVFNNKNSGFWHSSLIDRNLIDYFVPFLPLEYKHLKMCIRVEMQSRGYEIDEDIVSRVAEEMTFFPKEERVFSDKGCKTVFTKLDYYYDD

For `O=C1C=C[C@@H](O)[C@@H]2[C@@H]3C(=O)N(Cc4ccccc4)C(=O)[C@@H]3CC[C@@H]12`, the composite z-score in assay [1] is -0.0088; in [6], 0.222; in assay [7], -0.128; in assay [8] it was 0.418; in assay [9] it was 0.376; in assay [10], 0.632. Besides, the composite z-score in [12] is -0.0145. In addition, the z-score in assay [2] was -0.122 (inactive); in assay [3] it was -0.158 (inactive); in [4], -0.566 (inactive); in assay [5] it was -0.768 (inactive); in [11], 0.763 (inactive); in assay [13], 0.09 (inactive). In addition, the z-score was 0.201 (inactive) in [14]; 0.853 (inactive) in assay [15]; -0.0165 (inactive) in assay [16]; 0.09 in [17]; 0.808 (inactive) in assay [18]; 0.553 (inactive) in assay [19]. Moreover, the z-score in assay [20] came out at 0.455.

Turning to `CC1(C)O[C@H]2O[C@H]([C@H](O)CON=C3[C@H]4CCn5c(=O)n(-c6ccccc6)c(=O)n5[C@H]4[C@H](O)[C@@H]4O[C@H]34)[C@H](O)[C@H]2O1`, the composite z-score in assay [1] was 0.0179; in assay [6], 0.0676; in assay [7], -0.154; in assay [8] it was 0.43; in assay [9], -0.0174; in assay [10] it was -0.217. Further, the composite z-score in assay [12] is -0.0375. The z-score is -0.279 (inactive) in assay [2]; -0.295 (inactive) in assay [3]; 0.494 (inactive) in assay [4]; 0.771 (inactive) in [5]; -0.169 (inactive) in assay [11]; 0.246 (inactive) in [13]. Further, the z-score in [14] was 0.282 (inactive); in [15] it was 0.267 (inactive); in [16], 0.343 (inactive); in assay [17], -0.693; in assay [18] it was 0.197 (inactive); in assay [19] it was 0.0828 (inactive). Also, the z-score in [20] is -0.47.

Consider `CC(C)[C@@H](OCc1ccccc1)[C@H](C)C=NO[C@@H](C)c1cn([C@H](CO)Cc2ccccc2)nn1`, for which the composite z-score in assay [1] is -0.0307; in [6] it was -0.0202; in assay [7], -0.107; in assay [8], 0.752; in assay [9], 0.441; in [10] it was 0.26. Moreover, the composite z-score in assay [12] is 0.086. The z-score in [2] is -0.927 (inactive); in assay [3] it was 0.496 (inactive); in [4], 0.843 (inactive); in assay [5], -0.0785 (inactive); in [11], 0.502 (inactive); in assay [13], 1.82 (inactive). In addition, the z-score was -0.246 (inactive) in assay [14]; -0.038 (inactive) in assay [15]; 0.245 (inactive) in assay [16]; -0.78 in assay [17]; -1.07 (inactive) in assay [18]; -0.046 (inactive) in assay [19]. In assay [20], the z-score is -0.543.

Consider `CCN1C(=O)[C@H]2[C@H]3[C@H](O)[C@H](O)CC(=NO[C@@H](C)c4cc(-c5c(C)cc(C)cc5C)no4)[C@@H]3CC[C@H]2C1=O`, for which the composite z-score in [1] is 0.266; in [6], 0.203; in assay [7], 0.0756; in assay [8], 1.22; in assay [9], 1.33; in assay [10], 1.15. Moreover, the composite z-score in assay [12] was -0.103. Besides, the z-score is -1.74 (inactive) in [2]; 0.847 (inactive) in assay [3]; 2.08 (inactive) in [4]; 0.205 (inactive) in assay [5]; 0.663 (inactive) in [11]; 2.34 (inactive) in [13]. Further, the z-score is 0.496 (inactive) in assay [14]; 0.504 (inactive) in assay [15]; 0.588 (inactive) in assay [16]; -0.428 in assay [17]; 0.204 (inactive) in assay [18]; 0.175 (inactive) in assay [19]. The z-score in assay [20] was 0.211.

Take `CC(=O)OC[C@H]1O[C@H](CC=NO[C@@H](C)c2cc(-c3c(C)cc(C)cc3C)no2)C=C[C@@H]1OC(C)=O`: the composite z-score in assay [1] was -0.184; in [6] it was 0.897; in assay [7], -0.175; in [8], 0.213; in assay [9], -0.31; in assay [10], 0.0602. Moreover, the composite z-score in assay [12] is -0.101. Further, the z-score is 0.125 (inactive) in assay [2]; -0.176 (inactive) in assay [3]; 0.173 (inactive) in [4]; 0.481 (inactive) in assay [5]; 0.11 (inactive) in [11]; 2.12 (inactive) in assay [13]. Also, the z-score was 0.629 (inactive) in [14]; 1.12 (inactive) in assay [15]; 0.343 (inactive) in assay [16]; -0.194 in assay [17]; -1.27 (inactive) in assay [18]; -0.444 (inactive) in [19]. The z-score in [20] is -2.99.
